The values below come from PubChem BioAssay (Tox21).

The nature of test [1]: qHTS assay to identify small molecule antagonists of the thyroid receptor (TR) signaling pathway - cell viability counter screen (AID 743064). Also: nearly all actives have a fitted effect of over 50% in size. Also: potency is read from the fitted curve at half-maximal effect. As to conditions: GH3.TRE-Luc viability, CellTiter-Fluor, 24 h; series mostly up to 70.3 µM. The procedure, abridged:
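Plate GH3.TRE-Luc cells; incubate 4 h at 37 °C; add compound, then T3 to 1 nM final; incubate 23.5 h; add CellTiter-Fluor; incubate 30 min at 37 °C, 5% CO2; read fluorescence.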

Test [2] concerns thyroid hormone receptor (rat, GH3 cells). The test can be described thus: qHTS assay to identify small molecule agonists of the thyroid receptor (TR) signaling pathway (AID 743066; calls by dose curve). As to conditions: GH3.TRE-Luc cells, TR agonist luciferase, 24 h; series mostly up to 83.9 µM.
The target of test [3] is Estrogen receptor (Homo sapiens) (UniProt P03372). The experiment in a line: qHTS assay to identify small molecule antagonists of the estrogen receptor alpha (ER-alpha) signaling pathway (AID 743069; active = well fitted curve in the direction sought with a large enough effect in the signal ratio in the repeat runs, not every such curve was filed as active; the % refers to the signal ratio). As to conditions: HEK293 ER-alpha-UAS-bla, beta-lactamase ratio, antagonist mode; series mostly up to 69.4 µM. The procedure, abridged:
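Fluorescence intensity from a beta-lactamase FRET substrate served as the read-out. Cells: HEK293 with stably integrated ER-alpha-UAS-bla reporter. Agonist 17beta-estradiol was co-added with compounds; incubation 18 hr at 37C, substrate 2 hr at room temperature.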

The nature of test [4]: qHTS assay to identify small molecule antagonists of the estrogen receptor alpha (ER-alpha) signaling pathway - cell viability counter screen (AID 743074; calls by dose curve; also: nearly all actives have a fitted effect of over 45% in size; also: potency is read from the fitted curve at half-maximal effect). The following applies: ERalpha-bla HEK293 viability, CellTiter-Glo luminescence, 18 h; series mostly up to 69.4 µM.
The target of test [5] is Estrogen receptor (Homo sapiens) (UniProt P03372). The test can be described thus: qHTS assay to identify small molecule agonists of the estrogen receptor alpha (ER-alpha) signaling pathway (AID 743075; calls by dose curve). The following applies: HEK293 ER-alpha-UAS-bla, beta-lactamase FRET ratio, 18 h; series mostly up to 70.1 µM.
For test [6] the target is unchanged. The experiment in a line: qHTS assay to identify small molecule agonists of the estrogen receptor alpha (ER-alpha) signaling pathway using the BG1 cell line (AID 743079). Also: nearly all actives have a fitted effect of over 20% in size. The following applies: BG1Luc4E2 cells, ERE-luciferase agonist, 22 h; series mostly up to 70.3 µM.
Test [7] is described as follows: qHTS assay to identify small molecule antagonists of the estrogen receptor alpha (ER-alpha) signaling pathway using the BG1 cell line - cell viability counter screen (AID 743081).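 Also: compound given together with 17beta-estradiol as the ER stimulus; nearly all actives have a fitted effect of over 45% in size.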 The following applies: BG1Luc4E2 viability, CellTiter-Fluor, 22 h; series mostly up to 70.3 µM.
The target in test [8] is Aromatase (Homo sapiens) (UniProt P11511). The test can be described thus: qHTS assay to identify aromatase inhibitors (AID 743083). Also: nearly all actives have a fitted effect of over 55% in size. Also: potency is read from the fitted curve at half-maximal effect. The following applies: MCF-7 aro ERE, testosterone-driven ERE luciferase, 24 h; series mostly up to 70.3 µM.
Test [9] in a line: qHTS assay to identify aromatase inhibitors - cell viability counter screen (AID 743084).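 Also: cells stimulated with testosterone during compound exposure; nearly all actives have a fitted effect of over 55% in size.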 Also: potency is read from the fitted curve at half-maximal effect. As to conditions: MCF-7 aro ERE viability, CellTiter-Fluor, 24 h; series mostly up to 70.3 µM.
Test [10] deals with Aryl hydrocarbon receptor (Homo sapiens) (UniProt P35869). The experiment in a line: qHTS assay to identify small molecule that activate the aryl hydrocarbon receptor (AhR) signaling pathway (AID 743085). Also: nearly all actives have a fitted effect of over 15% in size. Also: potency is read from the fitted curve at half-maximal effect.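 As to activation: HG2L7.5c1 human HepG2 liver cells with stably integrated DRE-driven firefly reporter.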 As to conditions: HepG2 AhR-luc (HG2L7.5c1), luciferase, 24 h; series mostly up to 70.3 µM. The procedure, abridged: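 Steps: seed HepG2-AhR-luc cells; allow 5 h at 37C; pin-transfer test compound or vehicle; incubate 24 h at 37C; add viability dye (30 min, 37C) and read fluorescence; add luciferase substrate (30 min, RT) and read luminescence.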

A short description of test [11]: qHTS assay to identify small molecule that activate the aryl hydrocarbon receptor (AhR) signaling pathway - cell viability counter screen (AID 743086). Also: nearly all actives have a fitted effect of over 45% in size. Also: potency is read from the fitted curve at half-maximal effect. As to conditions: HepG2-AhR-luc viability, CellTiter-Fluor, 24 h; series mostly up to 70.3 µM. The procedure, abridged:
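Cytotoxicity counter screen: CellTiter-Fluor signal (30 min, 37 C) in 4000 HepG2 cells/well carrying the DRE-luciferase reporter, following 24 h compound exposure at 37 C.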

Test [12] has as its target Peroxisome proliferator-activated receptor gamma (Homo sapiens) (UniProt P37231). The experiment in a line: qHTS assay to identify small molecule agonists of the peroxisome proliferator-activated receptor gamma (PPARg) signaling pathway (AID 743094; active = well fitted activation curve with a large enough effect in the signal ratio in the repeat runs, not every such curve was filed as active; the % refers to the signal ratio). The following applies: HEK293H PPARg-UAS-bla, beta-lactamase FRET ratio, 17 h; series mostly up to 57 µM. The procedure, abridged:
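Agonism was assessed in a beta-lactamase reporter system, HEK293H cells with a stably integrated UAS-bla construct under PPARg control; the 17 h treatment at 37C preceded a 1 h room-temperature FRET substrate read.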

Test [13] in a line: qHTS assay for small molecule agonists of the antioxidant response element (ARE) signaling pathway (AID 743202; active = well fitted activation curve with a large enough effect in the signal ratio in the repeat runs, not every such curve was filed as active; the % refers to the signal ratio; also: potency is read from the fitted curve at half-maximal effect). The following applies: HepG2 ARE-bla reporter, beta-lactamase FRET, 16 h; series mostly up to 73.3 µM. The procedure, abridged: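 Beta-lactamase reporter activity, read as fluorescence intensity, reflects ARE/Nrf2 pathway induction in HepG2 cells after 16 h compound exposure at 37 C; substrate loading was 2 h at room temperature.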

Test [14] is described as follows: qHTS assay for small molecule agonists of the antioxidant response element (ARE) signaling pathway - cell viability counter screen (AID 743203; calls by dose curve; also: nearly all actives have a fitted effect of over 55% in size; also: potency is read from the fitted curve at half-maximal effect). The following applies: ARE-bla HepG2 viability, CellTiter-Glo luminescence, 16 h; series mostly up to 73.3 µM. The procedure, abridged:
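ATP content via CellTiter-Glo luminescence served as the viability measure. Cells: ARE-bla HepG2, 2,000 per well. Exposure: 16 hrs, 37C/5% CO2.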

The nature of test [15]: qHTS assay for small molecule activators of the heat shock response signaling pathway - cell viability counter screen (AID 743209). Also: nearly all actives have a fitted effect of over 50% in size. Also: potency is read from the fitted curve at half-maximal effect. As to conditions: HSE-bla HeLa viability, CellTiter-Glo luminescence, 5 h; series mostly up to 62.6 µM. The procedure, abridged: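 Compounds dissolved in DMSO were added to overnight-plated HSE-bla HeLa cells and left 5 h at 37 C. Cell viability was quantified by luminescence using CellTiter-Glo.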

A short description of test [16]: qHTS assay to identify small molecule agonists of the peroxisome proliferator-activated receptor delta (PPARd) signaling pathway - cell viability counter screen (AID 743211). Also: nearly all actives have a fitted effect of over 55% in size. Also: potency is read from the fitted curve at half-maximal effect. As to conditions: PPARd-bla HEK293H viability, CellTiter-Glo luminescence, 17 h; series mostly up to 62.6 µM. The procedure, abridged: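 Viability of GeneBLAzer PPARd UAS-bla HEK293H cells was assessed after 17 h compound incubation at 37C, using CellTiter-Glo reagent added after the reporter read and luminescence recorded 30 min later.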

Test [17] has as its target Peroxisome proliferator-activated receptor delta (Homo sapiens) (UniProt Q03181). The test can be described thus: qHTS assay to identify small molecule agonists of the peroxisome proliferator-activated receptor delta (PPARd) signaling pathway (AID 743212; calls by dose curve). The following applies: HEK293H PPARd-UAS-bla, beta-lactamase FRET ratio, 17 h; series mostly up to 62.6 µM. The procedure, abridged:
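Steps: seed PPARd-bla HEK293H cells; incubate 5 h, 37 C, 5% CO2; add compounds in DMSO; incubate, 37 C; add LiveBLAzer B/G FRET substrate; hold 2 h at room temperature; measure fluorescence.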

A short description of test [18]: qHTS assay for small molecule activators of the heat shock response signaling pathway (AID 743210; active = well fitted activation curve with a large enough effect in the signal ratio in the repeat runs, with a control signal flat, not every such curve was filed as active; the % refers to the signal ratio). As to conditions: HeLa HSE-bla reporter, beta-lactamase ratio, 5 h; series mostly up to 62.6 µM. The procedure, abridged: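 Fluorescence from a cleaved B/G FRET substrate (2.5 h, room temp) reports HSE-driven beta-lactamase in HeLa cells treated 5 h at 37 C with DMSO-dissolved compounds.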

A short description of test [19]: qHTS assay to identify small molecule antagonists of the thyroid receptor (TR) signaling pathway (AID 743065). Also: nearly all actives have a fitted effect of over 55% in size. The following applies: GH3.TRE-Luc, T3-stimulated luciferase inhibition, 23.5 h; series mostly up to 70.3 µM. The procedure, abridged: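 Antagonism measured as loss of luciferase signal in GH3 cells stably carrying a TRE-luciferase reporter, co-treated with compound and T3 (1 nM final) for 23.5 h at 37 C. Viability was read in the same well by CellTiter-Fluor.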

Test [20] in a line: qHTS assay to identify small molecule antagonists of the peroxisome proliferator-activated receptor gamma (PPARg) signaling pathway - cell viability counter screen (AID 743194). Also: nearly all actives have a fitted effect of over 55% in size. Also: potency is read from the fitted curve at half-maximal effect. The following applies: PPARg-bla HEK293H viability, CellTiter-Glo luminescence, 17 h; Potency: co-treated with 50 nM rosiglitazone unless noted; series mostly up to 62.6 µM. The procedure, abridged: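 Viability was measured as CellTiter-Glo luminescence in GeneBLAzer PPARg UAS-bla HEK293H cells. These cells had been exposed 17 h at 37 C to compounds together with rosiglitazone at 50 nM final, with the beta-lactamase readout taken in the same wells.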

Structures are written as SMILES. Values joined by “and” are separate entries in the source; they are usually repeats but may differ in a detail not shown here. Identical values can stand only once. Results filed as inconclusive are left out. Some compounds were tested as several samples or in several runs, with calls that do not always agree. Active and inactive are the calls of the source. Unless noted, calls follow the shape of the dose curve; as a rule, active = well fitted curve in the direction sought with a large enough effect in the repeat runs; inconclusive = weak or mixed curves; inactive = no such curve, though single readings can be large; an effect the other way counts as inactive or inconclusive.
% is scaled to controls: 0 for no effect and ±100 for the full control effect.

Peroxisome proliferator-activated receptor delta (Homo sapiens), sequence (Q03181 whole entry, looked up): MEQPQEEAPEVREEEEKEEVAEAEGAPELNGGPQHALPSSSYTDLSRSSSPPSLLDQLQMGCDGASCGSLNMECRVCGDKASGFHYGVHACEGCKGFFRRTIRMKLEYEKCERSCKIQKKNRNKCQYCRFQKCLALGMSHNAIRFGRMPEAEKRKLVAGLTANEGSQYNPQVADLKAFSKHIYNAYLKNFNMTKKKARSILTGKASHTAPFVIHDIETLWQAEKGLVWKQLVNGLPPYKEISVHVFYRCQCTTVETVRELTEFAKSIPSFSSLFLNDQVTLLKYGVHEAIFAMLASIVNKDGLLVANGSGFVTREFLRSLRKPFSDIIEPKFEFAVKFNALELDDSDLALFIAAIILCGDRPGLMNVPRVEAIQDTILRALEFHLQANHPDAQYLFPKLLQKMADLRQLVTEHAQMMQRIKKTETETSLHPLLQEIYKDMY
Aromatase (Homo sapiens), sequence (P11511 whole entry, looked up): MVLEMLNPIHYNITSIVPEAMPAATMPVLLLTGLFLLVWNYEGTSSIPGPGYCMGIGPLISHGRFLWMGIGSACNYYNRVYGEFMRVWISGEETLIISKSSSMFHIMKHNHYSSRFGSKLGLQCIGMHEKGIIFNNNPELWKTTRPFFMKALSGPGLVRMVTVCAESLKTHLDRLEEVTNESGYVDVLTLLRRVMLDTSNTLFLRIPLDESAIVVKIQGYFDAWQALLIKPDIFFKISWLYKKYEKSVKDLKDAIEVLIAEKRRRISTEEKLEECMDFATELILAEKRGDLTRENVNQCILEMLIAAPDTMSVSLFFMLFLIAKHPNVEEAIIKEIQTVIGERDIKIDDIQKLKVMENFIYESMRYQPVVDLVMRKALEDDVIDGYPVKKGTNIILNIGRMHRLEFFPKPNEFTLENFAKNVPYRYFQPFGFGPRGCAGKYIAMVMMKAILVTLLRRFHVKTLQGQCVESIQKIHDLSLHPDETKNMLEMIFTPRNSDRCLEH
Aryl hydrocarbon receptor (Homo sapiens), sequence (P35869 whole entry, looked up): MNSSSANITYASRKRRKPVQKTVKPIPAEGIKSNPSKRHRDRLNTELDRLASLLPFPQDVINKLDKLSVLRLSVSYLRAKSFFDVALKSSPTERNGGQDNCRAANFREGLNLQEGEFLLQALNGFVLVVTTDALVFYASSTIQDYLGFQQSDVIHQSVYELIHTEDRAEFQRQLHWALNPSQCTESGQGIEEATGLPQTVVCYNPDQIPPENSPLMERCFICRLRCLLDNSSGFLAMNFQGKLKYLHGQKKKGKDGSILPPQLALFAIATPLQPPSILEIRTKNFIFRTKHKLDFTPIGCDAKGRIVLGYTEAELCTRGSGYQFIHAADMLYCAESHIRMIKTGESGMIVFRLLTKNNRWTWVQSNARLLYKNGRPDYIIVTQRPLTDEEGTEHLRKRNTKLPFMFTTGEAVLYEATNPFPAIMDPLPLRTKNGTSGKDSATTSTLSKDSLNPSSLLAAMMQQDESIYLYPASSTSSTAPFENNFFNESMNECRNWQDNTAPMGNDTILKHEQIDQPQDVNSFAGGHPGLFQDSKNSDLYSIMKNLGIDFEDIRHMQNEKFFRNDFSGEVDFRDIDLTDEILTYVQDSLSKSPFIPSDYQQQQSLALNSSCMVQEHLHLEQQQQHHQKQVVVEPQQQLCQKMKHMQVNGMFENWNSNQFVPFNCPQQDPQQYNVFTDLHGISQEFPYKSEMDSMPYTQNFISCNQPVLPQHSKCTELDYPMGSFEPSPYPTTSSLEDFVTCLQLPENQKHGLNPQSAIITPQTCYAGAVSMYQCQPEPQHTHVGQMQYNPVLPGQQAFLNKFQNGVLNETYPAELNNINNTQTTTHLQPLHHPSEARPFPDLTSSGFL
Estrogen receptor (Homo sapiens), sequence (P03372 whole entry, looked up): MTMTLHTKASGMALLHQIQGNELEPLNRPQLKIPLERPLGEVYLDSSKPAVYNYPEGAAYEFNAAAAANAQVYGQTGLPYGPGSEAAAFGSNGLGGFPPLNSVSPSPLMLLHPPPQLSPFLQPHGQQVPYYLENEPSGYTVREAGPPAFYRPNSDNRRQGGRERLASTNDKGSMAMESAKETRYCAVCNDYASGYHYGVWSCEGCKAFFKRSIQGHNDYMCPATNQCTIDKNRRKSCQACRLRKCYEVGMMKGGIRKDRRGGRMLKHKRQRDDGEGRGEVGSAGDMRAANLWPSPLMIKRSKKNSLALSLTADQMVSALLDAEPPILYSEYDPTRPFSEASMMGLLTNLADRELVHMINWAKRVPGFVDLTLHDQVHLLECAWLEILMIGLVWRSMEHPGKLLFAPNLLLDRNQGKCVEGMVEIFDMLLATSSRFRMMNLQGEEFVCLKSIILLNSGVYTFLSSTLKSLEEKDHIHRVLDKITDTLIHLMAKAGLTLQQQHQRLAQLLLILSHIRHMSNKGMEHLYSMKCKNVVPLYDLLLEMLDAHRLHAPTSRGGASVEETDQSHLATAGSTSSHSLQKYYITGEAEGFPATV
Peroxisome proliferator-activated receptor gamma (Homo sapiens), sequence (P37231 whole entry, looked up): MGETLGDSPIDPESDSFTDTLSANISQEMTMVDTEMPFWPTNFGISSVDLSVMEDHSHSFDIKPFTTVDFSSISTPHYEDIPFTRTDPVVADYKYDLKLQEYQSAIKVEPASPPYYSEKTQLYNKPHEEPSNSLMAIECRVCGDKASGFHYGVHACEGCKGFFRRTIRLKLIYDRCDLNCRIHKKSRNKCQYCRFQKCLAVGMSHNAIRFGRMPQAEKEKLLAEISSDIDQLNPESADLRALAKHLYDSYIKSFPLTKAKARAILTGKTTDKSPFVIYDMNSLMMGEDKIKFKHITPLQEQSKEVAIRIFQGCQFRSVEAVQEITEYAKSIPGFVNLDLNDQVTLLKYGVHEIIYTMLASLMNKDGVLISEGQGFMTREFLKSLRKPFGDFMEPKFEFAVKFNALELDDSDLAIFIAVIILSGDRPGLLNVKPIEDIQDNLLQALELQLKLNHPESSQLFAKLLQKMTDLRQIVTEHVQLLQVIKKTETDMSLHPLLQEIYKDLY

On to `C[N+](C)(C)Cc1ccccc1`, for which the Potency entry in [1], in [2], in test [3], in [4], in test [5] and in [6] was “inactive” throughout. In addition, the Potency entry in test [7], in test [8], in test [9], in [10], in test [11] and in [13] was “inactive” in each case. The Potency result in test [14], in [15] and in [16] was “inactive” in each case. Also, the result in test [12] and in test [17] was inactive.
As for `Oc1ccccc1-c1ccccc1`, the Potency entry in test [1], in test [2], in test [3], in test [4], in [5] and in [6] was “inactive” each time. Further, the Potency entry in test [7], in test [8], in [9], in test [11], in [14] and in test [15] was “inactive” in each case. Moreover, the Potency entry in test [16] is “inactive”. Also, the Potency entry in test [10] is “inactive and 24.9 µM (active)”; in test [13], 55.8 µM (active). Also, the outcome in test [12] and in test [17] was inactive.
For the compound `Oc1cccc2cccnc12`, the Potency entry in test [2], in [4] and in test [7] was “inactive” each time. Besides, the Potency in test [9] was 1.38 µM (active) and 686 nM (active); in [11], “inactive and 18.8 µM (active) and 2.05 µM (active)”; in test [13], 6.14 µM (active) and 25.9 µM (active) and inactive; in [14] it was “inactive and 4.33 µM (active)”; in test [15], 876 nM (active) and inactive and 710 nM (active); in test [16] it was 414 nM (active) and 155 nM (active) and inactive. In addition, the outcome in [18] was inactive.
For the compound `COCC(=O)N(c1c(C)cccc1C)C(C)C(=O)OC` (centres undefined), the Potency entry in test [1], in test [3], in test [4], in test [5], in test [6] and in test [7] was “inactive” throughout. Besides, the Potency entry in [8], in test [9], in test [10], in test [11], in [13] and in test [14] was “inactive” in each case. For the same compound, the Potency result in [15] and in test [16] was “inactive” each time. In addition, the outcome in [12], in [18] and in test [17] was inactive.
Turning to `O=C(O)CCl`, the Potency entry in test [1], in test [19], in test [2], in test [4], in test [7] and in test [8] was “inactive” each time. The Potency result in [9], in [11], in test [20], in test [13], in [14] and in [15] was “inactive” throughout. For the same compound, in [16], the Potency result was “inactive”. Further, the result in test [12] and in test [18] was inactive.
As to `CCCCCCCCCCCCn1cc[n+](C)c1`, the Potency in [1] was 4.4 µM (active) [middle of 6 runs]. Moreover, in test [13], the Potency result is “inactive”. Moreover, the outcome in test [18] was inactive.
For `CCCC[n+]1ccc(C)cc1`, the Potency result in test [1] is “inactive and 30.5 µM (active)”; in test [4] it was “inactive and 48.7 µM (active)”; in test [8], “inactive and 19.4 µM (active)”; in [20], “inactive and 48.7 µM [setting not given] (active)”; in test [13] it was 3.91 µM (active) and 4.33 µM (active) and inactive; in [15], 54.7 µM (active) and inactive. Moreover, in [16], the Potency entry was “inactive and 48.7 µM (active)”. Besides, the Potency entry in test [2], in [7], in test [9], in test [11] and in test [14] was “inactive” throughout. For the same compound, the result in test [18] was inactive.
Turning to `CCCCCCn1cc[n+](C)c1`, the Potency result in test [1], in [19], in test [2], in test [7], in [8] and in test [9] was “inactive” throughout. Also, the Potency result in test [10], in test [11], in [20], in test [14], in test [15] and in [16] was “inactive” throughout.
